The source of these data is PubChem BioAssay.

The structures appear in SMILES notation. Activity calls are given as the source filed them.

One assay concerns the target Albumin (Bos taurus) (UniProt P02769). The assay is described as follows: bovine serum albumin binders on microarray, profiling panel, artefact control for SMM control protein annotation, biochemical, small-molecule microarray, Alexa647 label, 635/667 nm fluorescence (AID 1118).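 Further: score merges 667 nm emission intensity and signal-to-noise per printed compound spot.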 Particulars: BSA-A647 binding, fluorescence 635 nm, higher = more signal.
The nature of assay [1]: small-molecule microarray binders of probe aXIP, primary screen, biochemical, NeuroSMM set, 635/667 nm fluorescence (AID 1119).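 Further: probe is the protein aXip251-270 applied at 1 µg/mL to compound-printed slides; binding of probe to printed compounds measured as 667 nm fluorescence plus signal to noise.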 Particulars: higher = more signal, called active from +8 up or from −8 down.
A short description of assay [2]: small-molecule binders of probe aNOTCH3, primary screen, biochemical, small-molecule microarray, 635/667 nm fluorescence (AID 1120).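 Further: probe is a biotin-tagged antibody raised against NOTCH3 rather than NOTCH3 protein; score merges spot fluorescence near 667 nm with spot signal to noise.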 Particulars: higher = more signal.
A short description of assay [3]: small-molecule binders of probe aNOTCH2, primary screen, biochemical, small-molecule microarray, 635/667 nm fluorescence (AID 1121).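 Further: score merges feature fluorescence read at 667 nm with its signal to noise.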 The following applies: higher = more signal.
The target of assay [4] is Carbonic anhydrase 2 (Homo sapiens) (UniProt P00918). The assay is described as follows: CAII small-molecule binders, profiling panel, biochemical, small-molecule microarray, Alexa647-labelled CAII (AID 1122). The following applies: CAII-A647 binding fluorescence, higher = more signal.
The nature of assay [5]: COS7 lysate on small-molecule microarray, probe aHis, 635 nm (AID 1123).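 Further: z-score combines 667nm fluorescence intensity with signal-to-noise per printed compound spot.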 Particulars: COS7 cell lysate, fluorescence, higher = more signal.
The nature of assay [6]: compound binding in COS7 lysate, probe aLAP1, primary screen, cell lysate, small-molecule microarray (AID 1124).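 Further: lysate comes from COS7 cells expressing LAP1 and is applied at 0.3 µg/mL; score merges spot fluorescence near 667 nm with signal-to-noise over triplicate slides.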 Particulars: probe aLAP1, fluorescence, higher = more signal.
The subject of another assay is Sam68 (KHDRBS1). Put plainly: Sam68 small-molecule binders, primary screen, biochemical, small-molecule microarray, 635 nm fluorescence (AID 1125).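 Further: score merges 667 nm channel intensity with signal to noise over triplicate slides.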 Particulars: small-molecule microarray binding, higher = more signal.
Assay [7] deals with Chordin-like protein 2 (CHRDL2). The assay is described as follows: CHRDL2 small-molecule binders, primary screen, biochemical, small-molecule microarray, 635 nm fluorescence (AID 1126).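 Further: printed compound slides probed with Chrdl2 protein at 4 µg/mL for 1 h at 4 C; score merges 667 nm emission intensity with signal to noise over three replicate slides.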 Particulars: small-molecule microarray binding, fluorescence 635 nm; higher = more signal.
Assay [8] addresses Concanavalin-A (Canavalia ensiformis) (UniProt P02866). The assay is described as follows: ConA small-molecule binders, primary screen, artefact control for SMM control protein annotation, biochemical, small-molecule microarray, Alexa647 label, 635 nm (AID 1127).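 Further: z combines 667 nm emission intensity with signal-to-noise across three replicate slides.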 The following applies: ConA-A647 binding fluorescence, higher = more signal.

Concanavalin-A (Canavalia ensiformis), sequence (P02866 whole entry, looked up): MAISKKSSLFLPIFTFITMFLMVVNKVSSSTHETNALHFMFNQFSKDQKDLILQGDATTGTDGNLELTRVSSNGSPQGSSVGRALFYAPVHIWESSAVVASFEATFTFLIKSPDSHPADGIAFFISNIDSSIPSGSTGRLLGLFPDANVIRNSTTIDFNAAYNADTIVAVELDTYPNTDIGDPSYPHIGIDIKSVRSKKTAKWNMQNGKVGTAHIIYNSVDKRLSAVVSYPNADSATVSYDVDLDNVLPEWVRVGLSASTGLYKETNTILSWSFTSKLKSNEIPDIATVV
Albumin (Bos taurus), sequence (P02769 whole entry, looked up): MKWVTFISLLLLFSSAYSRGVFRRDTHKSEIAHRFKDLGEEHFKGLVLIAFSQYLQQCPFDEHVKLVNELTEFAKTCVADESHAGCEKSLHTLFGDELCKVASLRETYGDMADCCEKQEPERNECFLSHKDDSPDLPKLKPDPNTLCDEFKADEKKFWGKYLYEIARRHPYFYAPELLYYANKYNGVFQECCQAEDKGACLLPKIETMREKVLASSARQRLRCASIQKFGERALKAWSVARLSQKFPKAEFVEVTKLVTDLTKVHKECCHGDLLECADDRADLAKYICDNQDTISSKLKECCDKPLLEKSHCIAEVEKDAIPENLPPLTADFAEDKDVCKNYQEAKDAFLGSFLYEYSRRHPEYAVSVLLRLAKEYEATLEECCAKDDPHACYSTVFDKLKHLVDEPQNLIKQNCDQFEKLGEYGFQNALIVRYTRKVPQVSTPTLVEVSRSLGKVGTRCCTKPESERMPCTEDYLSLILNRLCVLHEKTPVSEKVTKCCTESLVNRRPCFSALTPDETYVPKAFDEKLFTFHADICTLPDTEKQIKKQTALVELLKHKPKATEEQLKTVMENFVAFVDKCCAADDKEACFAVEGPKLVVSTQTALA

Take `O=C1NC(=O)C2C1C=CC(C(O)c1ccc(F)cc1)N2Nc1ccccn1` (stereo not given): the composite z-score is 0.691 in the assay with Albumin (Bos taurus); -0.004 in assay [2]; -0.0771 in assay [3]; 0.831 in assay [4]; 2.77 in assay [5]; -0.393 in [6]. The composite z-score in the assay with Sam68 (KHDRBS1) was -0.288; in assay [7], 0.317; in assay [8], 0.356. The composite Z-score in assay [1] was -0.531 (inactive).

`O=C1c2ccccc2[C@](Cc2ccccc2I)(C(=O)O)[C@H](c2ccc(CO)cc2)N1Cc1ccccc1`: the composite z-score with Albumin (Bos taurus) was 0.48; in assay [2] it was -0.123; in [3] it was -0.112; in assay [4] it was 0.729; in [5], 1.25; in assay [6], 1.05. In addition, the composite z-score in the assay with Sam68 (KHDRBS1) is 1.25; in assay [7], -0.813; in assay [8], 1.02. In addition, the composite Z-score in assay [1] was 0.929 (inactive).

As for `COc1ccc([Si](C)(C)[C@H]2[C@H](CCn3cc([C@H](O)c4ccccc4)nn3)O[C@@]3(C(=O)N(C)c4c(Br)cc(C)cc43)[C@@H]2C)cc1`, the composite z-score with Albumin (Bos taurus) was -0.628; in [2] it was -0.259; in [3], -0.103; in assay [4], -0.149; in assay [5], -0.215; in assay [6], -0.112. Moreover, the composite z-score in the assay on Sam68 (KHDRBS1) came out at 0.0516; in [7], 0.182; in [8] it was 0.005. The composite Z-score in assay [1] is 1.94 (inactive).

For the compound `C=CC[C@]1(C(=O)N(C)C)COC(c2ccc(OCCCO)cc2)=N1`, the composite z-score with Albumin (Bos taurus) came out at 0.795; in assay [2], 0.298; in assay [3] it was 0.107; in assay [4], 0.914; in [5] it was 3.5; in [6], 1.41. Besides, the composite z-score was 1.25 with Sam68 (KHDRBS1), -0.492 in assay [7] and 0.673 in assay [8]. Besides, the composite Z-score in assay [1] is -0.0102 (inactive).

Regarding `COC(=O)[C@@]1(Cc2ccc(F)cc2)[C@H]2c3cc(C(=O)N(C)C)n(CCn4cc([N+](=O)[O-])nc4C)c3C[C@H]2CN1C(=O)c1ccccc1`, the composite z-score stood at 0.781 with Albumin (Bos taurus); 0.0203 in [2]; 0.107 in assay [3]; 0.477 in [4]; 2.02 in [5]; 0.317 in [6]. In addition, the composite z-score was 0.155 with Sam68 (KHDRBS1), -0.187 in assay [7] and 0.294 in [8]. The composite Z-score in assay [1] was -0.133 (inactive).

On to `CCOC(=O)C[C@H]1[C@H](OC(=O)c2ccc(-c3ccccc3)cc2)[C@@H](NC(=O)CC(C)C)c2cc(OCCCO)ccc2N1C(=O)Cc1ccc(OC)cc1`, for which the composite z-score is 0.593 with Albumin (Bos taurus); 0.0582 in assay [2]; 0.0426 in assay [3]; -0.0667 in assay [4]; 0.179 in assay [5]; 0.39 in assay [6]. In addition, the composite z-score in the assay on Sam68 (KHDRBS1) is 0.309; in assay [7], -0.213; in assay [8], -0.286. For the same compound, in assay [1], the composite Z-score is -0.244 (inactive).

Consider `Cc1ccc(S[C@]2(C(=O)NCC(F)(F)F)CC(=O)N(C3CCCCC3)[C@@H]2c2ccc(CO)cc2)cc1`, for which the composite z-score with Albumin (Bos taurus) is 0.344; in assay [2], -0.161; in [3], -0.11; in assay [4], 0.702; in assay [5], 2; in assay [6], 0.298. Also, the values for the composite z-score (with Sam68 (KHDRBS1); in assay [7]; in assay [8]) were 0.626, -0.339 and -0.123, respectively. In addition, in assay [1], the composite Z-score is 0.399 (inactive).

With `O=C1O[C@H](c2ccccc2)[C@H](c2ccccc2)N2[C@H]1[C@@H](C(=O)NC[C@H](O)c1ccccc1)[C@]1(C(=O)Nc3ccc(C#CCCO)cc31)[C@H]2c1ccccc1OCCO`, the composite z-score in the assay with Albumin (Bos taurus) is 0.695; in assay [2] it was -0.0581; in assay [3], -0.0666; in assay [4], 0.597; in assay [5], 2.38; in assay [6], 0.728. Besides, the composite z-score was 1.29 with Sam68 (KHDRBS1), -0.189 in assay [7] and 1.02 in assay [8]. Moreover, the composite Z-score in assay [1] is 1.27 (inactive).

On to `COc1ccc([Si](C)(C)[C@H]2[C@H](CCn3cc([C@H](O)c4ccccc4)nn3)O[C@@]3(C(=O)N(c4ccccc4)c4ccccc43)[C@@H]2C)cc1`, for which the composite z-score was 0.121 with Albumin (Bos taurus); -0.0879 in [2]; -0.156 in assay [3]; -0.102 in assay [4]; -0.337 in assay [5]; -0.075 in assay [6]. Further, the composite z-score is 0.0941 in the assay with Sam68 (KHDRBS1), -0.201 in assay [7] and 0.173 in assay [8]. In addition, the composite Z-score in assay [1] is -0.112 (inactive).

For the compound `O=C1N(CCS(=O)(=O)c2ccccc2)c2ccccc2[C@@H]2OC(c3ccc(OCCCO)cc3)=N[C@]12CCS(=O)(=O)c1ccccc1`, the composite z-score came to 0.929 with Albumin (Bos taurus); 0.0496 in [2]; 0.0684 in [3]; 0.503 in assay [4]; 2.8 in [5]; 1.21 in [6]. The values for the composite z-score (in the assay with Sam68 (KHDRBS1); in assay [7]; in [8]) were 1.29, 1.1 and 1.15, respectively. The composite Z-score in assay [1] is 0.759 (inactive).

Regarding `C#CCN([C@H](/C=C/C1CC1)[C@@H](O)Cc1ccccc1)[C@@H](Cc1ccccc1)C(=O)OC`, the composite z-score is -0.578 with Albumin (Bos taurus); 0.15 in [2]; -0.164 in assay [3]; -0.179 in assay [4]; -0.485 in [5]; -0.454 in [6]. Besides, the composite z-score was 0.0511 in the assay on Sam68 (KHDRBS1), 0.686 in [7] and -0.249 in assay [8]. For the same compound, the composite Z-score in assay [1] was -0.232 (inactive).

As to `COc1ccccc1CN1C(=O)c2ccccc2[C@](Cc2ccccc2I)(C(=O)NCCCN(C)C)[C@@H]1c1ccc(CO)cc1`, the composite z-score was 0.0893 with Albumin (Bos taurus); -0.243 in assay [2]; -0.181 in assay [3]; 0.475 in assay [4]; 1.86 in assay [5]; 2.08 in assay [6]. Besides, the composite z-score in the assay with Sam68 (KHDRBS1) stood at 1.3; in assay [7] it was 0.176; in assay [8] it was 1.11. The composite Z-score in assay [1] was -0.105 (inactive).

On to `CC1CC/C=C\[C@H]2OC34C=CCN(CCN5CCOCC5)C(=O)[C@H]3N(CCCCCCO)C(=O)[C@@H]4C2C(=O)O1` (stereo not given in full), for which the composite z-score in the assay with Albumin (Bos taurus) was -0.0754; in assay [2] it was -0.438; in assay [3], -0.14; in assay [4] it was 0.864; in assay [5] it was -0.686; in assay [6], -0.362. Moreover, the results for the composite z-score (in the assay with Sam68 (KHDRBS1); in assay [7]; in assay [8]) were -0.715, -0.756 and -1.53, respectively. For the same compound, the composite Z-score in assay [1] was 0.446 (inactive).

For the compound `COCCOC(=O)N1C(=O)[C@@]2(c3cc(C#CC4=CCCCC4)ccc31)[C@H](C(=O)N1CCc3cc(OC)c(OC)cc3C1)[C@H]1C(=O)O[C@H](c3ccccc3)[C@H](c3ccccc3)N1[C@@H]2c1ccc(O)cc1`, the composite z-score in the assay with Albumin (Bos taurus) was 0.482; in assay [2], 0.285; in assay [3], 0.307; in [4], 0.267; in assay [5], 1.32; in [6] it was 0.858. Besides, the composite z-score amounted to 1.1 in the assay with Sam68 (KHDRBS1), 0.463 in assay [7] and 1.19 in [8]. For the same compound, the composite Z-score in assay [1] is 0.334 (inactive).

As for `COCCOC(=O)N1C(=O)[C@@]2(c3cc(C#Cc4ccc(OC)cc4)ccc31)[C@H](C(=O)N1CCCCCCC1)[C@H]1C(=O)O[C@H](c3ccccc3)[C@H](c3ccccc3)N1[C@@H]2c1ccccc1OCCO`, the composite z-score in the assay with Albumin (Bos taurus) is 0.768; in [2], 1.49; in assay [3], 0.793; in [4], 0.472; in assay [5], 3; in assay [6] it was 1.3. Besides, the composite z-score was determined as 1.3 in the assay on Sam68 (KHDRBS1), 1.21 in assay [7] and 0.893 in [8]. The composite Z-score in [1] was 4.24 (inactive).

For `COc1cccc(C[C@H]2C[C@@H](CO[Si](C(C)C)(C(C)C)C(C)C)N3C(=O)[C@@]4(C(C)=O)O[C@@]23[C@@H]2C(=O)N(C)C(=O)[C@@H]24)c1`, the composite z-score with Albumin (Bos taurus) is 0.166; in assay [2] it was -0.231; in assay [3], -0.118; in assay [4], 0.0137; in assay [5], 0.332; in assay [6], -0.316. The composite z-score with Sam68 (KHDRBS1) is 0.984; in assay [7] it was 0.908; in [8] it was 0.117. For the same compound, in assay [1], the composite Z-score was 0.544 (inactive).
